# High-throughput results: PubChem BioAssay, National Center for Advancing Translational Sciences (NCATS)
# Hits are enriched below; roughly 6.1% of the tested compounds scored in any of these assays.
# D1 antagonist: antagonists of human D1 dopamine receptor. HEK293 TREx D1 cells, calcium flux, dopamine EC80; active compounds read low. P21728. actives 3.2% (n = 360,000). AID 504652. activity change, negative = inhibition, % at 10 µM; in the data active = activity change below about -30%; note: % is set by controls: 0 for no effect and ±100 for the full control effect
#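 After overnight tetracycline induction at 30 C, force-coupled D1 HEK293 cells took up a no-wash calcium dye at room temperature. Compounds were added and monitored 180 s, and the response to EC80 dopamine was then recorded.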
# D1 PAM: human D1 dopamine receptor positive modulation; potentiation, % at 10 µM; AID 504651; actives 0.036% (n = 360,000); HEK293 TREx D1 cells, calcium flux, dopamine EC20 potentiation; P21728; in the data active = potentiation above about 30%; note: 0% is about no effect
# DRD3 antagonist: blocks the human D3 dopamine receptor; max response, negative = inhibition, %; P35462; AID 652054; D3R cells, DiscoveRx beta-arrestin luminescence, antagonist mode; active compounds read low; actives 2.5% (n = 360,000); in the data active = max response below about -50%; inconclusive = no clear call, values can overlap the other calls; note: % is set by controls: 0 for no effect and ±100 for the full control effect
# Target sequence (P35462 whole entry, looked up): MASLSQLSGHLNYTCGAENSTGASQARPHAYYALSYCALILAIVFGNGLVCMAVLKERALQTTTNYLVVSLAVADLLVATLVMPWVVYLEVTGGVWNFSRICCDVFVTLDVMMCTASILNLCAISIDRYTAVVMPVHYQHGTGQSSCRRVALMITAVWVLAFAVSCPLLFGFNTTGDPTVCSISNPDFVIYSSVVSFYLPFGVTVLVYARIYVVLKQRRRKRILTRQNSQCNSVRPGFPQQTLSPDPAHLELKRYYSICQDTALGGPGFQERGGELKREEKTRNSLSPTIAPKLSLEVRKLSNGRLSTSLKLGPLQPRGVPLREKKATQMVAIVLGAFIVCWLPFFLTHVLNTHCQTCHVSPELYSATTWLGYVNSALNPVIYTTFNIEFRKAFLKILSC
#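 Cells plated overnight at 1500 cells/well, then exposed to library compounds with dopamine controls for 90 minutes at 37 degrees C. DiscoveRx reagent added for 30–60 minutes at room temperature; luminescence read, quantitative HTS format.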
# D1 ag: human D1 receptor agonism | activation, % at 2 µM | HEK293 T-REx D1 cells, calcium flux, agonist mode | actives 1% (n = 360,000); in the data active = activation above about 30%; note: 0% is about no effect
#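 Tetracycline-induced HEK293 TREx D1 cells, force-coupled to calcium signalling, were dye-loaded with a no-wash calcium kit. Compound was pin-added after a 10 s baseline. Fluorescence was read kinetically at 1 cycle/s for 180 s, with calcium rises flagged as agonism.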
# D3 ag: activates the human D3 dopamine receptor; AID 652048; D3R DiscoveRx beta-arrestin cells, luminescence, 90 min; actives 0.58% (n = 410,000); max activation, %; P35462; in the data active = max activation above about 30%; note: 0% is about no effect
#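 Agonist mode: compounds and dopamine controls were applied to plated cells for 90 min at 37 degrees C after an overnight attachment at 1500 cells/well. Luminescent read-out followed 30 - 60 minutes at room temperature with DiscoveRx detection reagent.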
# Active calls of the source: *; ? = inconclusive; nt = no result given; ! = not confirmed by another sample.
SMILES,D1 antagonist,D1 PAM,DRD3 antagonist,D1 ag,D3 ag
O=C(NCc1ccccc1)c1nc(S(=O)(=O)Cc2ccccc2)ncc1Cl,-41*,-6,-78*,0,1
CC1(C)CC(CC(=O)NC(=S)Nc2ccc([N+](=O)[O-])cc2)C(=O)O1 (centres undefined),2,-7,-83*,2,-14
Cc1c(NC(=O)CSc2nc3ccccc3[nH]2)c(=O)n(-c2ccccc2)n1C,4,5,-78*,2,7
COc1ccccc1NS(=O)(=O)c1ccc(N/N=C(\C)C(C)C)c([N+](=O)[O-])c1,-31*,-3,10,1,-1
COc1ccc(-c2csc(NC(=O)c3ccccc3NS(=O)(=O)c3ccc(F)c(F)c3)n2)cc1,-49*,-10,-13,23,24
Cc1cc(C)cc(NC(=O)C(=O)NCCCN2CCOCC2)c1,-79*!,2,18,-1,-2
COc1ccc(S(=O)(=O)NC2CC(=O)N(c3ccccc3)C2)cc1C (centres undefined),-54*,0,1,4,-11
COc1cccc(C(=O)NC2CC3CCCC(C2)N3CC(=O)Nc2ccccc2)c1 (centres undefined),11,1,-59*,8,-3
Cc1ccc(NC(=O)COC(=O)Cn2cnc3ccccc32)cc1S(=O)(=O)N(C)C,-85*,-3,0,-1,2
Fc1ccc(C(CCCn2nnc(-c3cccnc3)n2)c2ccc(F)cc2)cc1,-30*,-6,28,17,3
CC(=O)Nc1ccc(NC(=O)/C=C/c2ccc3c(c2)OCO3)cc1,4,-2,10,1,-1
CCc1ccc(Cn2nnc(C(=O)Nc3ccc(OC)cc3OC)c2N)cc1,14,nt,-9,33*,0
CCOC(=O)/C(=C\c1ccc(OC(F)F)cc1)C1=Nn2c(nnc2-c2ccc(Cl)cc2)SC1,-4,5,-90*,4,-9
Cc1ccc(C(=O)OCc2nnc(-c3ccccc3)o2)o1,-6,-2,?,24,-3
CCOC(=O)C1(Cc2ccccc2C)CCCN(C(=O)CN2CCCCC2=O)C1 (centres undefined),20,0,-21,4,58*
CC(C)c1ccc(NC(=O)c2cn(C3CCCCC3)c(=O)c3c2c2ccccc2n3C)cc1,10,7,nt,4,9
O=C(Nc1ccc(Cl)c(Cl)c1)Nc1ccc(Br)cc1F,-22,10,17,19,3
COc1cc2c(cc1OC)C1O[C@](CCCCN3C(=O)c4ccccc4C3=O)(C2)OC2=C1C(=O)CC(C)(C)C2,-8,-2,nt,5,nt
Cc1ccc2c(c1)C(c1ccncc1)=NNC(c1ccc(F)cc1)=N2,-39*,-10,-10,0,-4
O=C(O)CC1SC(=Nc2ccccc2)N(c2ccccc2)C1=O (centres undefined),-31*,-5,-8,-1,4
CN(C)CCOC(c1ccc(Cl)cc1)c1ccccn1 (centres undefined),-15,-8,-2,8,41*!
O=C(CCc1nnc2ccc(NCc3ccccc3)nn12)NCC1CCN(C2CCCC2)C1 (centres undefined),-84*,-6,9,0,-9
O=C(c1ccccc1)N1CCN(CCc2ccccc2)CC1,2,0,-6,20,-19
CC1CCN(CCC(=O)Nc2ccc3c(c2)CCC3)CC1,4,-2,-59*,1,-30
COc1cccc(-c2nn(C)c3sc(C(=O)NCCCN(C)Cc4ccccc4)cc23)c1,-25,-4,-53*,3,-16
SMILES,D1 antagonist,D1 PAM,DRD3 antagonist,D1 ag,D3 ag
CCC(CC)NCc1ccc2c(c1)c1ccccc1n2CC,12,2,0,60*,-7
c1ccc(-c2noc(CSc3nnnn3-c3ccccc3)n2)cc1,-43*,-5,27,13,4
C=CCNC(=S)N(CC)c1cccc2ccccc12,13,1,-4,4,6
Cc1c(/C=N/NC(=O)c2ccc3c(c2)OCO3)cnn1C,5,-2,5,2,-1
O=C(c1cc2cc(F)ccc2[nH]1)N1CCCC(Nc2ccc(F)cc2)C1 (centres undefined),-35*,-8,-4,6,2
CCC(=O)N1CCC(C)(C(=O)Nc2ccc3c(c2)OCCO3)C1 (centres undefined),nt,nt,-4,nt,2
CCCC(=O)C1=C(c2cccc(OC)c2)N(C(=O)CCC)n2c(C)nnc2S1,nt,-1,nt,12,2
COc1cccc(N2CCN(C(=O)CC(NC(=O)c3ccccc3)c3ccccc3)CC2)c1 (centres undefined),6,-6,-54*,0,-9
Cc1nc2ccc(Br)cc2c2c1CC(CO)O2 (centres undefined),17,1,-14,0,-1
O=[N+]([O-])c1ccccc1/C=C/CN1CCN(Cc2ccc3c(c2)OCO3)CC1,-21,-6,-79*,3,-9
Cc1ccc(C(=O)NCCN2CCCC2)cc1,-14,-4,?,0,-27
CCC[C@@H](CN1CCC[C@H]1CN1C(N)=NC[C@H]1CC(C)C)N1C[C@@H]([C@H](C)CC)N(CCc2ccc(Cl)c(Cl)c2)C1=N,nt,nt,?,nt,-37
N#CCC(=O)Nc1ccc(C(=O)OCC(=O)NC2CCCc3ccccc32)cc1 (centres undefined),nt,nt,48,nt,-2
COc1ccccc1CNC(=O)C1CCN(c2nc3ccc(Cl)cc3[nH]2)CC1,-74*,6,nt,2,4
O=C(OCC#CCNc1nnc(-c2cccc3ccccc23)o1)c1cccs1,1,5,nt,3,nt
CC1(c2nnnn2-c2ccc3c(c2)OCCO3)CCC(=O)N1Cc1cccnc1 (centres undefined),nt,nt,-17,nt,0
COc1ccccc1CN(C)S(=O)(=O)c1cccs1,-8,-6,-2,0,-5
COc1ccc(CCNC(=O)c2cc(-c3ccco3)on2)cc1OC,-6,-7,12,4,11
CN(C)c1ccc(CNC(=O)c2cc3ccccn3n2)cc1,6,-2,nt,1,-8
Cc1cccc2sc(N(CCCN(C)C)C(=O)COc3ccc(Cl)cc3)nc12,-8,-3,2,18,6
Cc1ccc2nc(SCC(=O)NC(=O)NCc3ccco3)[nH]c2c1,-25,-11,-5,7,-2
CCCCCCCCCc1conc1C(=O)CP(=O)(OC)OC,nt,nt,27,nt,7
COC(=O)c1sccc1NC(=S)OC,-6,-4,5,3,9
CCc1ccc(N2C(=O)CN(Cc3ccc(OC)c(OC)c3)C2=S)cc1,-83*,0,1,2,11
CCCOc1ccc(C(=O)NCC(c2cccs2)N(C)C)cc1OC (centres undefined),-12,-6,?,3,-29
COc1ccc(N2CC(C(=O)OCC(=O)Nc3cccc(C)c3)CC2=O)cc1 (centres undefined),-31*,8,-1,2,-31
COc1ccc(C2OCC3(CO2)SC(=O)NC3=O)cc1 (centres undefined),-38*,-14,2,3,3
Cc1ccc(C(=O)Nc2nnc(-c3ccco3)o2)cc1,12,-4,-19,1,-6
